This is an account of results in PubChem BioAssay (NCATS).

The structures appear in SMILES notation. Inconclusive results are not listed. Entries that show only a call come without a potency. Activity calls are given as the source filed them. The call rests on the fitted dose curve; in most records, active means well fitted curve in the direction sought with a large enough effect; inconclusive means small, poorly fitted or top-dose-only effect, or another doubt; inactive means no such curve, though single readings can be large; an effect the other way counts as inactive or inconclusive.
Potency means the concentration at half of the fitted maximal effect.

Sequence of Rap guanine nucleotide exchange factor 3 (Homo sapiens) (O95398 whole entry, looked up): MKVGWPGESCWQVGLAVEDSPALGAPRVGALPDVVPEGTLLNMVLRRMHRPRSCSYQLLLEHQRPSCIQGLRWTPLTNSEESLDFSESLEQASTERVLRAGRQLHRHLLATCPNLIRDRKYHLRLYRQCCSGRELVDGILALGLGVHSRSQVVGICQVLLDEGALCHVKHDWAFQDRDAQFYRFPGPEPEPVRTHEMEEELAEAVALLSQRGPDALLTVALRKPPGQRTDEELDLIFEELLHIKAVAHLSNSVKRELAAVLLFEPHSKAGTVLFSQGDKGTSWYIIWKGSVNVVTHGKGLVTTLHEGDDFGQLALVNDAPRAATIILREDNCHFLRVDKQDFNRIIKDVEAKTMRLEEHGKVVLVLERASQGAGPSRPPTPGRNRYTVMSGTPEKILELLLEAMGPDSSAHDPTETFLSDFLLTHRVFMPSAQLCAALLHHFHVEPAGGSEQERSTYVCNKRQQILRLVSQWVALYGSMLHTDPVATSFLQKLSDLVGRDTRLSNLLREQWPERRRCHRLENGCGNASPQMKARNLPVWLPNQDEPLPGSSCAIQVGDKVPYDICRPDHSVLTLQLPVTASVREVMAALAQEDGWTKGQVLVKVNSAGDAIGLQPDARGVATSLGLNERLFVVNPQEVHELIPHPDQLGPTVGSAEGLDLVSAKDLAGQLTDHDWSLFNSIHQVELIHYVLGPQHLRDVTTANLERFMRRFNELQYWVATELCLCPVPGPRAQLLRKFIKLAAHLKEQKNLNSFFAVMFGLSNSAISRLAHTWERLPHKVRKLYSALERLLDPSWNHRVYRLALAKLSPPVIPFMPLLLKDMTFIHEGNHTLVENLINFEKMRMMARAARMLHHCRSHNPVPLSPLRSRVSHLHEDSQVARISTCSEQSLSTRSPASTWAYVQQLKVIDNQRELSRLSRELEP

The first assay concerns the target Rap guanine nucleotide exchange factor 3 (Homo sapiens) (UniProt O95398). In words: Confirmatory qHTS for antagonist of cAMP-regulated guanine nucleotide exchange factor 3 (EPAC1) (AID 1645880). Further: nearly all actives have a fitted effect of over 55% in size. To be noted: EPAC1 Rap1B-BODIPY-GDP exchange, fluorescence; activity, negative = inhibition: at 115 µM (top of the series). An outline of the steps: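 Nucleotide exchange uses 100 nM EPAC1, 250 nM RAP1B-BODIPY-GDP and 50 uM GDP, with compounds in a concentration-titration series. After 5 min at room temperature, fluorescence (480 nm ex/540 nm em) is read every 5 min for 30 min. Data are normalized to control ATA and DMSO.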
In general terms: qHTS replaces the single test concentration by a dilution series.
As to `COc1ccc(/C=C2/C(=O)N(CC3CCCO3)C(=S)N2C)c(OC)c1` (stereo unspecified), the Potency was 84.9 µM (active).

As to `COc1ccc(NS(=O)(=O)c2cc(N)ccc2N2CCCCC2)cc1`, the Potency result was “inactive”.

Consider `Cc1onc(-c2ccc3c(c2)OCO3)c1-c1ccc2[nH]ccc2c1`, for which the Potency entry was “inactive”. Turning to `COc1cc(Br)cc(C(=O)N2CCc3ccccc32)c1OC`, the Potency entry was “inactive”. As for `C=Nc1ccc(/C=C/c2ccnc3ccccc23)cc1`, the Potency entry was “inactive”. `CC(=O)Oc1c2c(c3c(c1CC=C(C)C)O[C@@]14C(=CC5CC1C(C)(C)OC4(C/C=C(\C)C(=O)O)C5=O)C3=O)OC(C)(CCC=C(C)C)C=C2` (stereo partly specified): the Potency is 55.9 µM (active). Take `O=C(CN1CCCCC1)Nc1cc(Cl)ccc1Oc1ccccc1`: the Potency result is “inactive”. In the case of `O=c1cc2oc3cc(O)c(O)cc3c(-c3ccccc3[N+](=O)[O-])c-2cc1O`, the Potency is 10.7 µM (active). In the case of `O=C(c1ccco1)N1N=C2CCCCCC2C1(O)C(F)(F)F` (stereo unspecified), the Potency result is “inactive”.

As to `Nc1ncnc2c1nc(Sc1ccc(Cl)cc1)n2[C@@H]1O[C@@H]2COP(=O)(O)O[C@H]2[C@H]1O`, the Potency was 0.213 µM (active). On to `Cc1ccc(NC(=O)N2CC3CCCN3c3ccccc32)cc1Cl` (stereo unspecified), for which the Potency result was “inactive”. `CCOC(=O)C(Cc1ccc(Cl)cc1Cl)c1ccno1` (stereo unspecified): the Potency entry is “inactive”.

On to `CCCCN(CCC#N)c1ccc(/C=C/c2ccnc3ccccc23)cc1`, for which the Potency result was “inactive”. The same measure, in the same setting: the same measure for `CN(C)c1ccc(/C=C/c2sc3ccccc3[n+]2CCCCBr)cc1`: “inactive”; for `COc1cccc(-c2nc(N3CCN(c4ccccc4)CC3)c3ccccc3n2)c1O`: “inactive”. As for `COc1ccc(C2OCC3(COC(C)=O)C(C)C=C(C)C2C3C)cc1` (stereo unspecified), the Potency entry was “inactive”.

As to `O=C(NCc1ccccc1F)c1ccc(CN2CC(=O)N3CCCCC3C2=O)cc1` (stereo unspecified), the Potency result was “inactive”. For `CSc1ccc(S(=O)(=O)NCC(=O)OCC(=O)N(C)Cc2ccccc2)cc1[N+](=O)[O-]`, the Potency entry is “inactive”. With `COc1ccc([N+](=O)[O-])cc1-c1nc2ccccc2nc1-c1ccccc1`, the Potency entry is “inactive”. Still for that read-out and setting: the figure for `C=CCn1c(SCc2cc([N+](=O)[O-])cc3c2OCOC3)nc2cc(C(=O)O)ccc2c1=O` is 75.7 µM (active). Still for that read-out and setting: the same measure for `COC(=O)c1cc(C(=O)OC)n(Cc2ccc(F)cc2)c1C`: “inactive”; for `CCCCN(CCCC)c1ccc(/C=C/c2ccnc3ccccc23)cc1`: “inactive”; for `CC(=O)NC(c1ccc(Cl)cc1)c1ccc2cccnc2c1O` (stereo unspecified): “inactive”.

`COc1ccc(C2CC2/C(=N/O)c2ccccn2)cc1` (stereo unspecified): the Potency result was “inactive”. As for `COc1cc(C)c2c(=O)cc(-c3ccccc3)oc2c1`, the Potency result is “inactive”. As to `NS(=O)(=O)c1cccc(Nc2nc3ccccc3nc2NS(=O)(=O)c2ccc(Cl)cc2)c1`, the Potency is 75.7 µM (active).

The target is the same in a further assay. In words: Confirmatory qHTS for agonist of cAMP-regulated guanine nucleotide exchange factor 3 (EPAC1) (AID 1645881). Further: nearly all actives have a fitted effect of over 75% in size. To be noted: EPAC1 Rap1B BODIPY-GDP exchange fluorescence; series mostly up to 154 µM.
In the case of `COC(=O)C1=C(C)N(c2ccc(OC)cc2)C(C)=C(C(=O)OC)C1c1ccccc1`, the Potency entry was “inactive”. Regarding `COc1ccc(C(=S)N2CCOCC2)cc1OC(=O)c1ccccc1Cl`, the Potency result is “inactive”. Consider `CCOC(=O)C1(Cc2ccccc2)C(=O)Nc2ccccc21` (stereo unspecified), for which the Potency result was “inactive”. Consider `O=C(CCn1c(=O)oc2ccccc21)N(Cc1ccccc1)c1ccccc1`, for which the Potency result was “inactive”. For `COc1ccc(OC)c(/C=C/c2ccnc3ccccc23)c1`, the Potency entry was “inactive”. `CN(C)c1ccc2nc3c(=O)[nH]c(=O)nc-3n(CC(O)C(O)C(O)CO)c2c1` (stereo unspecified): the Potency result was “inactive”. Consider `COc1ncc2nc(-c3ccccc3)c(=O)n(Cc3cccs3)c2n1`, for which the Potency result was “inactive”.

For `Cc1nnc(N2CCC(C(=O)NC3CCCCC3)CC2)c2nn(-c3ccccc3)c(C)c12`, the Potency entry was “inactive”. Turning to `Oc1ccc2ccccc2c1-c1sc(Nc2ccccc2)n[n+]1-c1ccc(F)cc1`, the Potency result is “inactive”. Regarding `Cc1ccccc1-c1ccc2ncnc(N3CCOCC3)c2c1`, the Potency entry was “inactive”. Consider `CN(C)c1ccc(/C=C/c2c3c(nc4ccccc24)CCCC3)cc1`, for which the Potency entry was “inactive”. For `O=C1C=C(c2ccccc2)C(c2ccccc2)C1` (stereo unspecified), the Potency entry was “inactive”. For `COc1ccc2c(c1)CCC1(C)CC(=O)C(Br)=C21` (stereo unspecified), the Potency result is “inactive”. On to `O=C(O)/C(CC(=O)c1ccc(Cl)cc1)=N/Nc1ccc([N+](=O)[O-])cc1[N+](=O)[O-]`, for which the Potency result is “inactive”. As for `COc1ccc(/C=C2/C(=O)N(CC3CCCO3)C(=S)N2C)c(OC)c1` (stereo unspecified), the Potency result was “inactive”. On the same count and under the same terms, the entry for `COc1ccc(NS(=O)(=O)c2cc(N)ccc2N2CCCCC2)cc1` is “inactive”; for `Cc1onc(-c2ccc3c(c2)OCO3)c1-c1ccc2[nH]ccc2c1` it is “inactive”; for `COc1cc(Br)cc(C(=O)N2CCc3ccccc32)c1OC` it is “inactive”. As to `C=Nc1ccc(/C=C/c2ccnc3ccccc23)cc1`, the Potency entry is “inactive”.

Turning to `CC(=O)Oc1c2c(c3c(c1CC=C(C)C)O[C@@]14C(=CC5CC1C(C)(C)OC4(C/C=C(\C)C(=O)O)C5=O)C3=O)OC(C)(CCC=C(C)C)C=C2` (stereo partly specified), the Potency result is “inactive”.

On to `O=C(CN1CCCCC1)Nc1cc(Cl)ccc1Oc1ccccc1`, for which the Potency entry was “inactive”. For the compound `O=c1cc2oc3cc(O)c(O)cc3c(-c3ccccc3[N+](=O)[O-])c-2cc1O`, the Potency entry was “inactive”.

`O=C(c1ccco1)N1N=C2CCCCCC2C1(O)C(F)(F)F` (stereo unspecified): the Potency result is “inactive”. Regarding `Nc1ncnc2c1nc(Sc1ccc(Cl)cc1)n2[C@@H]1O[C@@H]2COP(=O)(O)O[C@H]2[C@H]1O`, the Potency was 0.355 µM (active). Still for that read-out and setting: the same measure for `Cc1ccc(NC(=O)N2CC3CCCN3c3ccccc32)cc1Cl` (stereo unspecified): “inactive”. Consider `CCOC(=O)C(Cc1ccc(Cl)cc1Cl)c1ccno1` (stereo unspecified), for which the Potency result was “inactive”. For `CCCCN(CCC#N)c1ccc(/C=C/c2ccnc3ccccc23)cc1`, the Potency entry was “inactive”. Turning to `CN(C)c1ccc(/C=C/c2sc3ccccc3[n+]2CCCCBr)cc1`, the Potency result is “inactive”. Still for that read-out and setting: the same measure for `COc1cccc(-c2nc(N3CCN(c4ccccc4)CC3)c3ccccc3n2)c1O`: “inactive”.

On to `COc1ccc(C2OCC3(COC(C)=O)C(C)C=C(C)C2C3C)cc1` (stereo unspecified), for which the Potency result was “inactive”.

In the case of `O=C(NCc1ccccc1F)c1ccc(CN2CC(=O)N3CCCCC3C2=O)cc1` (stereo unspecified), the Potency result was “inactive”. As to `CSc1ccc(S(=O)(=O)NCC(=O)OCC(=O)N(C)Cc2ccccc2)cc1[N+](=O)[O-]`, the Potency result was “inactive”. On to `COc1ccc([N+](=O)[O-])cc1-c1nc2ccccc2nc1-c1ccccc1`, for which the Potency entry was “inactive”. In the case of `C=CCn1c(SCc2cc([N+](=O)[O-])cc3c2OCOC3)nc2cc(C(=O)O)ccc2c1=O`, the Potency entry is “inactive”. For the compound `COC(=O)c1cc(C(=O)OC)n(Cc2ccc(F)cc2)c1C`, the Potency entry is “inactive”.

With `CCCCN(CCCC)c1ccc(/C=C/c2ccnc3ccccc23)cc1`, the Potency entry is “inactive”. On to `CC(=O)NC(c1ccc(Cl)cc1)c1ccc2cccnc2c1O` (stereo unspecified), for which the Potency entry is “inactive”.

As to `COc1ccc(C2CC2/C(=N/O)c2ccccn2)cc1` (stereo unspecified), the Potency result is “inactive”. Still for that read-out and setting: the entry for `COc1cc(C)c2c(=O)cc(-c3ccccc3)oc2c1` is “inactive”; for `NS(=O)(=O)c1cccc(Nc2nc3ccccc3nc2NS(=O)(=O)c2ccc(Cl)cc2)c1` it is “inactive”.
